Source: PubChem (National Center for Advancing Translational Sciences (NCATS))
Hits are enriched below; roughly 11% of the tested compounds scored in any of these assays.
HCV inhibitor – qHTS Assay for Inhibitors of Hepatitis C Virus (HCV); Potency, µM (series often up to 41.8 µM), usual class: inhibitors; 340,000 tested, 3.4% active; Huh7.5.1 HCVcc-Cre infection, luciferase reporter, 44 h
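Antiviral activity was scored by luciferase reporter output from cells infected with HCVcc-Cre (~0.5 moi) in presence of compound, 44 h infection period, cells seeded 1,000/well 4 h prior.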
Pf growth 96h – Primary qHTS for delayed death inhibitors of the malarial parasite plastid, 96 hour incubation; P. falciparum luciferase reporter growth, 96 h; Potency, µM (highest dose often 28.7 µM), most hits filed as inhibitors; 320,000 tested, 6.9% active; AID 504834, 2011
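Erythrocytes infected with luciferase-expressing P. falciparum were dispensed at 2% hematocrit and 0.05% parasitemia (final), then incubated with compounds 96 hours at 37 C in 5% CO2. Luminescence after detection reagent addition reported growth.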
AmpC inh no detg – qHTS Inhibitors of AmpC Beta-Lactamase (assay without detergent); P00811; AmpC nitrocefin hydrolysis, absorbance 480 nm, 0.0001% Triton; Potency, µM (doses to about 57.1 µM), most hits filed as inhibitors; 330,000 tested, 0.52% active; further: nearly all actives have a fitted effect of over 20% in size
Target sequence (P00811 whole entry, looked up): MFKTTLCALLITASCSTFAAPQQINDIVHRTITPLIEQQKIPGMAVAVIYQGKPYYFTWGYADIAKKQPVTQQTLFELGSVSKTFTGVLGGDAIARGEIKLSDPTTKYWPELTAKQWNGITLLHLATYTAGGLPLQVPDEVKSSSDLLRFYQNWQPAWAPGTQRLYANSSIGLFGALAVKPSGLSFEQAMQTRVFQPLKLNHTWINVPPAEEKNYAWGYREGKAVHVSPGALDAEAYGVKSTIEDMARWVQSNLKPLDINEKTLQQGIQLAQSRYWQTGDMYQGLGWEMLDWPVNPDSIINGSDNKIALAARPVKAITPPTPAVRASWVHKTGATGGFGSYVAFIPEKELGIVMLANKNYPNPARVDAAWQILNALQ
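20 mM phosphate pH 7.0 + 0.01% (detergent screen) or 0.0001% Triton X-100; 5.3 nM AmpC reagent; cpd preinc 15 min RT; nitrocefin (800 uM stock) to start; A480 q20 s × 4 min; Activity was normalised to no-enzyme and no-compound control wells.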
Pf growth 48h – Primary qHTS for delayed death inhibitors of the malarial parasite plastid, 48 hour incubation. P. falciparum luciferase growth in erythrocytes, 48 h. 310,000 tested, 5.9% active. Potency, µM (top dose mostly 28.7 µM), hits mostly inhibitors
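In quantitative HTS format, infected erythrocytes bearing luciferase-reporter parasites were treated for a single generation at 37 C. Luminescence after adding detection reagent served as the growth measure.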
AmpC detergent – qHTS Inhibitors of AmpC Beta-Lactamase (assay with detergent); AID 485294, 2010; 370,000 tested, 0.041% active; Potency, µM (doses to about 114 µM), actives largely listed as inhibitors; AmpC hydrolysis of nitrocefin, absorbance 480 nm, 0.01% Triton; P00811; further: nearly all actives have a fitted effect of over 25% in size
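20 mM phosphate pH 7.0 + 0.01% (detergent screen) or 0.0001% Triton X-100; 5.3 nM AmpC reagent; cpd preinc 15 min RT; nitrocefin (800 uM stock) to start; A480 q20 s × 4 min; Activity was normalised to no-enzyme and no-compound control wells.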
AMA1-RON2 inh – qHTS for Inhibitors of AMA1-RON; Towards Development of Antimalarial Drug Lead: Primary Screen; AlphaScreen AMA1-biotinylated RON2 peptide binding; Potency, µM (titrated, usually from 58.2 µM), actives largely listed as inhibitors; 360,000 tested, 0.2% active; further: nearly all actives have a fitted effect of over 45% in size
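AMA1 (3D7) with his tag at 25 nM final met compounds first, then biotinylated RON2 peptide at 25 nM; detection used donor plus acceptor beads, 10 µg/mL apiece, read by AlphaScreen after 30 min at room temperature.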
Large screens that a line does not name were inactive; ! = a repeat was not active. The call rests on the fitted dose curve; in most records, active means well fitted curve in the direction sought with a large enough effect; inconclusive means small, poorly fitted or top-dose-only effect, or another doubt; inactive means no such curve, though single readings can be large; an effect the other way counts as inactive or inconclusive.

COC(=O)c1ccc(/C=C/C(=O)c2ccc(OC)c(OC)c2)cc1	HCV inhibitor inconclusive, Pf growth 96h inconclusive, Pf growth 48h 10.4µM
O=C(Nc1ccccc1Cl)[C@H](CSCc1ccccc1)N1Cc2ccccc2C1=O	none (no result: HCV inhibitor, Pf growth 96h, AmpC inh no detg, Pf growth 48h, AMA1-RON2 inh)
Cc1ccc(-c2ccc(C(=O)NCc3ccccc3)o2)c2ccccc12	HCV inhibitor inconclusive, Pf growth 96h 10µM, Pf growth 48h inconclusive, AmpC detergent inconclusive
CCCCN(C)CCn1c(=S)[nH]c2ccc(N3CCOCC3)cc2c1=O	HCV inhibitor inconclusive, Pf growth 96h inconclusive
O=C(Cc1ccccc1)NCc1ccc2c(c1)OCO2	Pf growth 96h 10µM (no result: Pf growth 48h)
CCCNc1ncnc2c1c(-c1ccccc1)cn2-c1ccccc1	none (no result: HCV inhibitor, Pf growth 96h, AmpC inh no detg, Pf growth 48h, AMA1-RON2 inh)
CCC(=O)c1ccc(OCC(O)Cn2cnc3ccccc32)cc1 (centres undefined)	HCV inhibitor inconclusive, Pf growth 96h 1.9µM
COCCN1C(=O)c2ccccc2C(C(=O)NCCCN2CCCC2)C1c1c[nH]c2ccccc12 (centres undefined)	Pf growth 48h 13µM
COc1ccc2c(c1)CCc1c(C(=O)Nc3c(C)nn(Cc4ccccc4)c3C)noc1-2	HCV inhibitor 8.9µM (no result: Pf growth 48h)
COc1ccc(OC)c(-c2cc(C(=O)Nc3c(C)nn(Cc4ccccc4)c3C)no2)c1	HCV inhibitor inconclusive, Pf growth 96h inconclusive, Pf growth 48h 13µM
COc1ccc(-c2oc3ncnc(NCCCN4CCOCC4)c3c2-c2ccc(OC)cc2)cc1	HCV inhibitor 2.82µM, Pf growth 48h 5.22µM, AMA1-RON2 inh inconclusive
CCCCn1c(SCC(=O)Nc2cc(C)on2)nc2ccsc2c1=O	none
CCCCOc1ccccc1N1CCN(CCCN2C(=O)C3CCCN3C2=O)CC1 (centres undefined)	Pf growth 96h inconclusive
CCCCCCn1c(SCC(=O)Nc2cc(C)on2)nc2ccccc2c1=O	HCV inhibitor inconclusive, Pf growth 96h 6.6µM, Pf growth 48h inconclusive
COc1ccc(/C=C/C(=O)c2ccccc2)cc1COc1ccc(F)cc1	HCV inhibitor inconclusive, Pf growth 96h inconclusive, Pf growth 48h inconclusive
CC12CC3CC(C)(C1)CC(C(=O)NCc1cccnc1)(C3)C2	Pf growth 96h 3.7µM
Cc1ccccc1NC(=O)CCNS(=O)(=O)c1ccc2c(c1)CCC(=O)N2	Pf growth 96h inconclusive
O=[N+]([O-])c1ccc(C(O)CN=Cc2ccc(O)cc2O)cc1 (centres undefined)	AmpC inh no detg 12.6µM
CC(=O)c1cc(C(=O)Nc2cc(C)cc(C)c2)c2ccccn12	none (no result: HCV inhibitor, Pf growth 96h, AmpC inh no detg, Pf growth 48h, AMA1-RON2 inh)
CC1Cc2nc(SCC(=O)c3ccccc3)n(Cc3ccccc3)c(=O)c2S1 (centres undefined)	HCV inhibitor 11.2µM, Pf growth 96h inconclusive, Pf growth 48h inconclusive, AmpC detergent inconclusive
CN(C)S(=O)(=O)c1ccc(N2CCCC2)c(C(=O)Nc2ccc(F)cc2F)c1	Pf growth 96h inconclusive, Pf growth 48h inconclusive
COc1ccc(C(CCN2CCOCC2)c2c(O)cc(OC)cc2OC)cc1 (centres undefined)	Pf growth 96h 3.3µM, Pf growth 48h 3.7µM
COc1ccc(C(=O)/C=C/c2ccc(OCc3ccccc3)cc2)cc1CSCC(=O)O	none
COc1ccc(/C=C(\C#N)C(=O)Nc2cc(S(=O)(=O)N3CCOCC3)ccc2N2CCCC2)cc1	none
N#CCC(=O)Nc1ccc(C(=O)OCC(=O)Nc2ccc3ccccc3c2)cc1	HCV inhibitor inconclusive, AmpC inh no detg 20µM, Pf growth 48h 13µM
CCn1c2ccccc2c2cc(NC(=O)CN(C)CC(=O)Nc3ccc(N4CCOCC4)cc3)ccc21	HCV inhibitor 11µM, Pf growth 96h 15µM, AMA1-RON2 inh inconclusive
CCSCCc1nnc(NC(=O)Nc2cccc(C(F)(F)F)c2)s1	HCV inhibitor 3.5µM, Pf growth 96h inconclusive, Pf growth 48h 5.2µM
Cc1ccc(NCC(=O)Nc2cccc(F)c2)cc1S(=O)(=O)N1CCCCCC1	HCV inhibitor inconclusive, Pf growth 96h 0.21µM, Pf growth 48h 0.26µM
